Screening data from PubChem.
ADAM10 inh: ADAM10 inhibition, QFRET primary screen. inhibition, % at 7 µM. recombinant ADAM10, EDANS/DABCYL FRET peptide cleavage, 3 h. O14672. AID 720582. 0.62% of 370,000 active;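 active means inhibition above a per-campaign cutoff equal to the mean of compounds falling between control-based bounds plus 3 SD, cut at about 20% in these data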;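 further: 0% = DMSO wells while the 100% control is not disclosed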
NRP1-CendR mod: alters CendR peptide binding to human NRP-1 | O14786 | FAM-RPARPAR peptide binding to NRP-1, fluorescence polarization | inhibition, % at 25 µM | 0.85% of 360,000 active | AID 602438;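 active means inhibition or corrected inhibition above about 18%, plus a signal ratio from 0.5 to 1.5, limit read from the data, passing the limit was not always enough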
A3G deaminase: APOBEC3G (human) deaminase inhibition. Q9HC16. recombinant A3G, ssDNA deamination FAM/TAMRA fluorescence. inhibition, % at 20 µM. 0.28% of 330,000 active. AID 493012;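 active means inhibition of at least 40% at 20 µM, with no more than 30% in the related APOBEC3A deaminase screen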;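 further: plate controls were DMSO wells with A3G for no effect and wells lacking A3G enzyme for full effect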
ADAM17 inh: inhibitors of human ADAM17; P78536; recombinant ADAM17, EDANS/DABCYL FRET peptide cleavage; inhibition, % at 6.95 µM; 0.83% of 370,000 active;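 active means inhibition above the mean of compounds lying between control limits plus 3 SD, set per campaign, cut at about 8.5% in these data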;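 further: 0% = DMSO-only wells as the low control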
A3A deaminase: inhibitors of human APOBEC3A DNA deaminase; P31941; recombinant A3A, FAM/TAMRA ssDNA deamination fluorescence; inhibition, % at 20 µM; 0.41% of 330,000 active;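 active means at least 40% inhibition at 20 µM here, with at most 30% in a related deaminase screen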;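 further: plate controls were A3A with DMSO for no effect and wells lacking A3A enzyme for full effect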
A3G conf: APOBEC3G (human) deaminase inhibition, confirmed. shares compounds with A3G deaminase. 72% of 890 active. recombinant A3G ssDNA deaminase, UDG/FAM-TAMRA fluorescence. inhibition, % at 20 µM;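 active means inhibition reaching a set limit in any replicate at 20 µM, the limit being 80% of the first screen's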
UDG A3G counter: inhibits E. coli UDG, flagging false APOBEC3G inhibitors | 710 tested, under 10 active | shares compounds with A3G deaminase | UDG counterscreen, FAM/TAMRA oligo fluorescence | inhibition, % at 20 µM;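 active means compounds giving 40% or more inhibition at 20 µM in any one of the three replicates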;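 further: plate controls were DMSO wells with UDG and oligo for no effect and DMSO wells lacking both for full effect; inhibitors lower the FAM signal released by uracil excision and alkaline cleavage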
* hit, by the source's call; . = not tested or not shown; ! = a repeat was not active. Rows were chosen to be rich in hits. Some 2.4% of all compounds tested hit in one or more screens of this group.

SMILES | ADAM10 inh | NRP1-CendR mod | A3G deaminase | ADAM17 inh | A3A deaminase | A3G conf | UDG A3G counter
O=C(CCn1nnc(-c2cccs2)n1)N1CCCCC1 | 4 | . | . | 4 | . | . | .
CCOC(=O)c1cccc(NC(=O)Cn2cc3c(n2)CCC(C)C3)c1 (centres undefined) | -7 | -9 | 47* | 2 | 2 | -2 | .
O=C(Nc1nc(-c2nc3ccccc3s2)cs1)C1CC1 | -37 | -4 | 43* | -9 | 0 | -1 | .
CCOC(=O)Cn1c(=O)n(CC(=O)OCC)c2ccccc21 | -3 | 2 | -4 | 0 | 0 | . | .
Cc1cc2cc3c(cc2n2c(SCC(=O)Nc4nc(-c5ccccc5)cs4)nnc12)OCO3 | -16 | . | . | -10 | . | . | .
CCN(CC)CC(O)COC(c1ccccc1)c1ccccc1 (centres undefined) | -11 | -1 | -7 | -8 | -3 | . | .
COc1ccccc1CNC1CCC12CCC(c1ccccc1)CC2 (centres undefined) | -5 | . | . | -6 | . | . | .
COC(=O)c1ccccc1NC(=O)c1sc(=S)n(C)c1N | -3 | -11 | 40* | -1 | -1 | 41* | 4
COc1ccccc1NC(=O)O[C@@H]1CC[C@@]23CCCN2C(=O)CCC[C@H]3C1 | -8 | . | . | -6 | . | . | .
CCOC(=O)C1=C(C(=O)OCC)C2N(Cc3ccc(Br)cc3)c3ccccc3[C@@]23C[C@@H](C(=O)OC)N(S(=O)(=O)c2ccc(F)cc2)C3=N1 (some centres undefined) | -17 | . | . | -5 | . | . | .
COc1cc(N=c2ssnc2Cl)cc(OC)c1OC | 5 | -8 | 72* | -3 | 0 | 93* | 0
CC(=O)Nc1cc(OC(C)=O)c2nonc2c1OC(C)=O | -73 | 17 | 76* | -22 | 2 | 70* | .
Cc1ccc(CN(Cc2ccccc2)C(=S)NCC(=O)NCc2cccnc2)o1 | 9 | 3 | 45* | 5 | -4 | 7 | 3
CN1CCc2cccc3c2[C@H]1Cc1ccc(O)c(O)c1-3 | -87 | 1 | 51*! | -25 | -11 | 103* | 0
C[C@H]1CCC[C@H](O)CC(=O)c2c(O)cc(O)cc2CC(=O)O1 | 0 | . | . | -1 | . | . | .
O=C1CCC[C@H]2C[C@H](NCc3cccc(Cl)c3)CC[C@]23CCCN13 | 0 | . | . | -1 | . | . | .
O=C(NC1CCCCN(Cc2cccc(Cl)c2)C1=O)c1cccc2nsnc12 (centres undefined) | 10 | . | . | 2 | . | . | .
c1ccc(CCc2nn3c(Cc4ccccc4)nnc3s2)cc1 | 8 | 3 | 53* | 5 | 2 | 59* | .
CC(C)(C)S(=O)(=O)Cc1nc(-c2ccc(Cl)c(Cl)c2)cs1 | -3 | 7 | 67* | -5 | 7 | -1 | .
O=C(CC1CCCC1)Nc1cc(S(=O)(=O)N2CCOCC2)ccc1O | -10 | -8 | 57* | 0 | 4 | 33* | -2
C=CCn1c(CSc2ccccc2[N+](=O)[O-])n[nH]c1=S | -3 | -2 | 46* | 1 | 21 | 68* | 2
COC(=O)CN1CCN(C(=O)c2csc(-c3ccccc3)n2)CC1 | -4 | . | . | 3 | . | . | .
COC(=O)c1ccc(NC(=S)NCCC2=CCCCC2)cc1 | 3 | -3 | -4 | -3 | -6 | . | .
COc1cc(CNCCNC(=O)c2nonc2N)ccc1OCc1ccc(Cl)cc1 | 0 | 10 | 79* | -1 | -7 | -2 | -6
